# Laboratory results as given in PubChem BioAssay AID1159580 (chemical genetic matrix, 2015).
# The whole screen tested about 5,500 compounds, of which about 2,000 (36%) were called active. Another 18% or so got no clear call; they are omitted. This is one part of the list. A number with no mark means an inactive call. No stated cut-off is given here; in the data, active means normalized growth mostly below about 0.91 (no sharp cut-off); inconclusive means no clear call, values can overlap the other calls; inactive means mostly above about 0.92.
# Assay: chemical genetic growth profiling, strain panel (AID 1159580);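 further: tested at 20 µM; growth read once vehicle control cultures reached saturation at 30 °C; 1 = growth at the plate median or of vehicle wells; lower values mean less growth of the strain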
# Settings: S. cerevisiae deletion strains, growth OD
smiles,measurement,setting,value
CN(C/C=C/C#CC(C)(C)C)Cc1cccc2ccccc12,normalized growth,"locus YAL021C, strain ccr4, active compounds read low",0.121 (active)
same,normalized growth,"locus YAL026C, strain drs2, active compounds read low",0.0882 (active)
same,normalized growth,"locus YAL030W, strain snc1, active compounds read low",0.334 (active)
same,normalized growth,"locus YBL061C, strain skt5, active compounds read low",0.256 (active)
same,normalized growth,"locus YBR009C, strain hhf1, active compounds read low",0.293 (active)
same,normalized growth,"locus YBR023C, strain chs3, active compounds read low",0.254 (active)
same,normalized growth,"locus YBR171W, strain sec66, active compounds read low",0.793 (active)
same,normalized growth,"locus YBR231C, strain swc5, active compounds read low",0.423 (active)
same,normalized growth,"locus YBR279W, strain paf1, active compounds read low",0.376 (active)
same,normalized growth,"locus YCL011C, strain gbp2, active compounds read low",0.228 (active)
same,normalized growth,"locus YCL016C, strain dcc1, active compounds read low",0.334 (active)
same,normalized growth,"locus YCL061C, strain MRC1, active compounds read low",0.478 (active)
same,normalized growth,"locus YCL069W, strain vba3, active compounds read low",0.283 (active)
same,normalized growth,"locus YCR088W, strain abp1, active compounds read low",0.498 (active)
same,normalized growth,"locus YDL005C, strain med2, active compounds read low",0.246 (active)
same,normalized growth,"locus YDL040C, strain nat1, active compounds read low",0.528 (active)
same,normalized growth,"locus YDR001C, strain nth1, active compounds read low",0.573 (active)
same,normalized growth,"locus YDR069C, strain doa4, active compounds read low",0.567 (active)
same,normalized growth,"locus YDR137W, strain rgp1, active compounds read low",0.492 (active)
same,normalized growth,"locus YDR159W, strain sac3, active compounds read low",0.512 (active)
same,normalized growth,"locus YDR195W, strain ref2",1.34 [resistant] (active)
same,normalized growth,"locus YDR297W, strain sur2, active compounds read low",0.398 (active)
same,normalized growth,"locus YDR334W, strain swr1, active compounds read low",0.492 (active)
same,normalized growth,"locus YDR335W, strain msn5, active compounds read low",0.219 (active)
same,normalized growth,"locus YDR392W, strain spt3, active compounds read low",0.163 (active)
same,normalized growth,"locus YEL003W, strain gim4, active compounds read low",0.311 (active)
same,normalized growth,"locus YEL037C, strain rad23, active compounds read low",0.372 (active)
same,normalized growth,"locus YEL061C, strain CIN8 (second series), active compounds read low",0.444 (active)
same,normalized growth,"locus YER015W, strain faa2, active compounds read low",0.384 (active)
same,normalized growth,"locus YER016W, strain bim1, active compounds read low",0.484 (active)
same,normalized growth,"locus YER111C, strain swi4, active compounds read low",0.417 (active)
same,normalized growth,"locus YER155C, strain BEM2 (second series), active compounds read low",0.469 (active)
same,normalized growth,"locus YFR010W, strain ubp6, active compounds read low",0.457 (active)
same,normalized growth,"locus YGL167C, strain pmr1, active compounds read low",0.909 (active)
same,normalized growth,"locus YGL173C, strain kem1, active compounds read low",0.488 (active)
same,normalized growth,"locus YGL227W, strain vid30, active compounds read low",0.536 (active)
same,normalized growth,"locus YGL240W, strain doc1, active compounds read low",0.459 (active)
same,normalized growth,"locus YGL253W, strain hxk2, active compounds read low",0.208 (active)
same,normalized growth,"locus YHR013C, strain ard1, active compounds read low",0.241 (active)
same,normalized growth,"locus YHR027C, strain rpn1, active compounds read low",0.442 (active)
same,normalized growth,"locus YHR030C, strain SLT2, active compounds read low",0.471 (active)
same,normalized growth,"locus YHR079C, strain IRE1, active compounds read low",0.792 (active)
same,normalized growth,"locus YHR142W, strain chs7, active compounds read low",0.174 (active)
same,normalized growth,"locus YJL092W, strain hpr5, active compounds read low",0.468 (active)
same,normalized growth,"locus YJL095W, strain BCK1 (second series), active compounds read low",0.0681 (active)
same,normalized growth,"locus YJL095W, strain BCK1, active compounds read low",0.472 (active)
same,normalized growth,"locus YJL115W, strain asf1, active compounds read low",0.664 (active)
same,normalized growth,"locus YJL129C, strain trk1, active compounds read low",0.351 (active)
same,normalized growth,"locus YJL154C, strain vps35, active compounds read low",0.649 (active)
same,normalized growth,"locus YJL164C, strain tpk1, active compounds read low",0.215 (active)
same,normalized growth,"locus YJL166W, strain qcr8, active compounds read low",0.266 (active)
same,normalized growth,"locus YJL187C, strain SWE1, active compounds read low",0.272 (active)
same,normalized growth,"locus YJR066W, strain TOR1, active compounds read low",0.683 (active)
same,normalized growth,"locus YKL160W, strain elf1, active compounds read low",0.296 (active)
same,normalized growth,"locus YKR026C, strain gcn3, active compounds read low",0.452 (active)
same,normalized growth,"locus YKR091W, strain srl3, active compounds read low",0.626 (active)
same,normalized growth,"locus YLL001W, strain dnm1, active compounds read low",0.37 (active)
same,normalized growth,"locus YLL026W, active compounds read low",0.283 (active)
same,normalized growth,"locus YLL041C, strain sdh2, active compounds read low",0.462 (active)
same,normalized growth,"locus YLR027C, strain aat2, active compounds read low",0.225 (active)
same,normalized growth,"locus YLR113W, strain HOG1, active compounds read low",0.807 (active)
same,normalized growth,"locus YLR221C, strain rsa3, active compounds read low",0.25 (active)
same,normalized growth,"locus YLR258W, strain gsy2, active compounds read low",0.285 (active)
same,normalized growth,"locus YLR262C, strain YPT6 (second series), active compounds read low",0.397 (active)
same,normalized growth,"locus YLR320W, strain mms22, active compounds read low",0.189 (active)
same,normalized growth,"locus YLR342W, strain FKS1, active compounds read low",0.513 (active)
same,normalized growth,"locus YLR357W, strain rsc2, active compounds read low",1.11
same,normalized growth,"locus YLR370C, strain arc18, active compounds read low",0.405 (active)
same,normalized growth,"locus YLR384C, strain iki3, active compounds read low",0.635 (active)
same,normalized growth,"locus YML120C, strain ndi1, active compounds read low",0.325 (active)
same,normalized growth,"locus YMR058W, strain fet3, active compounds read low",0.281 (active)
same,normalized growth,"locus YMR125W, strain sto1, active compounds read low",0.533 (active)
same,normalized growth,"locus YMR129W, active compounds read low",0.361 (active)
same,normalized growth,"locus YMR205C, strain PFK2, active compounds read low",0.532 (active)
same,normalized growth,"locus YMR231W, strain pep5, active compounds read low",0.188 (active)
same,normalized growth,"locus YNL071W, strain lat1, active compounds read low",0.209 (active)
same,normalized growth,"locus YNL183C, strain NPR1, active compounds read low",0.808 (active)
same,normalized growth,"locus YNL209W, strain ssb2, active compounds read low",0.395 (active)
same,normalized growth,"locus YNL248C, strain rpa49, active compounds read low",0.378 (active)
same,normalized growth,"locus YNL322C, strain KRE1 (second series), active compounds read low",0.506 (active)
same,normalized growth,"locus YNR049C, strain mso1, active compounds read low",0.562 (active)
same,normalized growth,"locus YOR001W, strain rrp6, active compounds read low",0.26 (active)
same,normalized growth,"locus YOR070C, strain gyp1, active compounds read low",0.166 (active)
same,normalized growth,"locus YOR080W, strain dia2, active compounds read low",0.516 (active)
same,normalized growth,"locus YOR083W, strain WHI5, active compounds read low",0.369 (active)
same,normalized growth,"locus YOR106W, strain vam3, active compounds read low",0.187 (active)
same,normalized growth,"locus YOR231W, strain MKK1, active compounds read low",0.769 (active)
same,normalized growth,"locus YOR265W, strain rbl2, active compounds read low",0.432 (active)
same,normalized growth,"locus YOR270C, strain vph1, active compounds read low",0.192 (active)
same,normalized growth,"locus YOR290C, strain snf2, active compounds read low",0.305 (active)
same,normalized growth,"locus YPL051W, strain arl3, active compounds read low",0.199 (active)
same,normalized growth,"locus YPL078C, strain atp4, active compounds read low",0.373 (active)
same,normalized growth,"locus YPL106C, strain sse1, active compounds read low",0.444 (active)
same,normalized growth,"locus YPL240C, strain hsp82, active compounds read low",0.334 (active)
same,normalized growth,"locus YPL256C, strain CLN2, active compounds read low",0.81 (active)
